Source: PubChem
NIH3T3 tox – Cytotoxic Profiling in NIH 3T3 Cell Line of Diverse Libraries Using Quantitative High-Throughput Screening. AID 1345082, 2018. NIH 3T3 viability, CellTiter-Glo ATP luminescence, 48-72 h. hit rate 4.3% among 94,000. Potency, µM (series often up to 96.7 µM), usual class: inhibitors; also: nearly all actives have a fitted effect of over 55% in size
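ATP-dependent luminescence (CellTiter-Glo) served as the viability signal for NIH 3T3 cells treated with compound for 48 or 72 hr at 37 °C.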
hNpr1 antagonist – Natriuretic polypeptide receptor (hNpr1) antagonism - Primary qHTS. Atrial natriuretic peptide receptor 1 (Homo sapiens), P16066. hit rate 1.6% among 76,000. HEK293 hNpr1 GloSensor cGMP, ANP-stimulated luminescence. AID 1347048, 2019. Potency, µM (highest dose often 46.3 µM), usual class: inhibitors; calls by dose curve; also: nearly all actives have a fitted effect of over 60% in size
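Compound pre-incubated 30 min at room temperature on GloSensor-loaded HEK293 cells stably carrying hNpr1 and the pGS-40F cGMP biosensor. Stimulation uses hNppA at 0.1 nM final; luminescence is taken at baseline and 20 min post-agonist.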
Luciferase inh – Firefly luciferase inhibition profiling of diverse chemical library using quantitative high-throughput screening | Luciferin 4-monooxygenase (Photinus pyralis), P08659 | purified P. pyralis luciferase, luminescence, biochemical | Potency, µM (doses to about 115 µM), usual class: inhibitors | hit rate 2.5% among 76,000; also: nearly all actives have a fitted effect of over 65% in size
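Inhibitors were tested against purified firefly luciferase in a biochemical, low-substrate format (both substrates at 10uM) and luminescence measured with a CCD imager.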
GPT2 inhibitor – Primary qHTS assay for inhibitors of Glutamate pyruvate transaminase 2 (GPT2); Alanine aminotransferase 2 (Homo sapiens), Q8TD30; Recombinant GPT2, coupled pyruvate oxidase/HRP Amplex Red fluorescence; Potency, µM (top dose mostly 57.7 µM), usual class: inhibitors; hit rate 0.25% among 100,000; AID 1671188, 2021; also: nearly all actives have a fitted effect of over 60% in size
Target sequence (Q8TD30 whole entry, looked up): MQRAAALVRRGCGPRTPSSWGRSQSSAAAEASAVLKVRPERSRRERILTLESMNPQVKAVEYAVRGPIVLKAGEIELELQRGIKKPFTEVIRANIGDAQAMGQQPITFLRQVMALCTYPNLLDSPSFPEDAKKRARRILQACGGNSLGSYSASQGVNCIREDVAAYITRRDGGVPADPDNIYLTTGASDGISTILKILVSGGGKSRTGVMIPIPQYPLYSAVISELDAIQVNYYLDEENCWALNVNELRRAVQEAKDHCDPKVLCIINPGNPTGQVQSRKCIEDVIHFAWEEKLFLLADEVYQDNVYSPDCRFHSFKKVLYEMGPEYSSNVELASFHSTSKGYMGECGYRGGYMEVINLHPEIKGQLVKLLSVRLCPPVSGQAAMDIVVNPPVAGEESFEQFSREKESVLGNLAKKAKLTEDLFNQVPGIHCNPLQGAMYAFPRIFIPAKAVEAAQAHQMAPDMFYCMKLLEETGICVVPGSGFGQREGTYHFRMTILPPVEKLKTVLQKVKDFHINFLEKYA
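GPT2 10ng/uL, a-KG 250uM, L-Ala 2mM, HEPES pH7.5 + 0.0001% Tween; 30 min RT. Then Amplex mix (PO/HRP/ThPP), 30 min RT dark, fluorescence. AOA 50uM used as positive control.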
HEK cytotox – Cytotoxic Profiling in HEK 293 Cell Line of Diverse Libraries Using Quantitative High-Throughput Screening; HEK 293 viability, ATP luminescence (CellTiter-Glo), 48-72 h; Potency, µM (highest dose often 115 µM), usual class: inhibitors; hit rate 6.6% among 94,000; AID 1345083, 2018; also: nearly all actives have a fitted effect of over 60% in size
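HEK 293 cells seeded at 250 cells/well were exposed to compound for 48 or 72 hr at 37 degree Celsius. Viability taken as ATP content by CellTiter-Glo luminescence.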
Hits are given with their value; ! = not active in a repeat; [ ] = another dose, or the depositor's remark. In the library only some 10% were active in any assay of this set; here they are far more common. Unless noted, calls follow the shape of the dose curve; as a rule, active = well fitted curve in the direction sought with a large enough effect; inconclusive = small, poorly fitted or top-dose-only effect, or another doubt; inactive = no such curve, though single readings can be large; an effect the other way counts as inactive or inconclusive.

What do the screens show for `CCC(c1cccs1)N1C(=O)[C@H]2CN(S(=O)(=O)c3ccc4c(c3)CCC4)C[C@H]2C1=O` (stereo partly drawn)?
NIH3T3 tox: inactive; hNpr1 antagonist: inactive; Luciferase inh: inactive; GPT2 inhibitor: inactive; HEK cytotox: inactive

What do the screens show for `Cn1ncc2c(C(=O)NCCc3ccc(Cl)cc3)cc(-c3ccccc3C(F)(F)F)nc21`?
NIH3T3 tox: 32µM; HEK cytotox: 40µM

How did COCCOCc1ccc(CC2CCN(C(=O)c3ccc(OC)cc3OC)CC2)cc1 do in these assays?
NIH3T3 tox: inconclusive; GPT2 inhibitor: inactive; HEK cytotox: 32µM

How did COc1ccccc1-c1ccc(CN2CCCCC2C(=O)NCc2cccc(F)c2)cc1 (stereo not drawn) do in these assays?
NIH3T3 tox: inconclusive; HEK cytotox: 32µM!

What do the screens show for `O=C(NCCc1ccc(Cl)cc1)c1ccc2nnc(C3CCCC3)n2c1`?
NIH3T3 tox: 35µM; GPT2 inhibitor: inactive; HEK cytotox: inconclusive

Results for O=C(CN1C(=O)NC(c2ccc(Cl)cc2)C2=C1COC2=O)Nc1ccc(C(F)(F)F)cc1 (stereo not drawn) ?
NIH3T3 tox: 22.4µM; hNpr1 antagonist: inconclusive; Luciferase inh: inactive; GPT2 inhibitor: inactive; HEK cytotox: inconclusive

What do the screens show for `O=S(=O)(c1ccc(Cl)cc1)N1CCN(c2ccnc3cc(Cl)ccc23)CC1`?
GPT2 inhibitor: inactive

Results for COc1ccc(NC(=O)Cn2c(-c3ccccc3)nc(C)c(CCO)c2=O)cc1Cl ?
NIH3T3 tox: inconclusive; hNpr1 antagonist: inactive; Luciferase inh: inactive; GPT2 inhibitor: inactive; HEK cytotox: 25.1µM

How did COCc1nc(C2CCN(C(=O)Cc3c[nH]c4ccccc34)C2)no1 (stereo not drawn) do in these assays?
NIH3T3 tox: inactive; hNpr1 antagonist: inactive; Luciferase inh: inactive; GPT2 inhibitor: inactive; HEK cytotox: inactive

Results for CCC(CC)C(=O)NC[C@@H]1C=C(C)[C@H](Cc2nc3ccc(F)cc3[nH]2)C[C@H]1C(C)C ?
NIH3T3 tox: 100µM; hNpr1 antagonist: inactive; Luciferase inh: inactive; GPT2 inhibitor: inactive; HEK cytotox: inconclusive

What do the screens show for `CN1CCN(C(=O)c2cc(-c3cc(Cl)cc(Cl)c3)nc3c2cnn3C)CC1`?
NIH3T3 tox: inconclusive; GPT2 inhibitor: inactive; HEK cytotox: inconclusive

What do the screens show for `Cc1noc2c(NCCN3CCOCC3)cc(-c3ccc(Cl)cc3)nc12`?
NIH3T3 tox: inconclusive; hNpr1 antagonist: inactive; Luciferase inh: inactive; GPT2 inhibitor: inactive; HEK cytotox: inconclusive

How did O=C(CCC[C@H]1NC[C@@H]2CC1CN(Cc1ccccc1)C2)NCc1ccc(F)cc1 do in these assays?
NIH3T3 tox: inconclusive; hNpr1 antagonist: inactive; Luciferase inh: inactive; GPT2 inhibitor: inactive; HEK cytotox: inconclusive

What do the screens show for `CCN1CCN(C(=O)c2cc(-c3ccc(Cl)cc3Cl)c3nncn3n2)CC1`?
NIH3T3 tox: inactive; GPT2 inhibitor: inactive; HEK cytotox: inactive

How did O=C(NCc1ccccc1F)c1ccc2c(c1)CN(Cc1cncs1)CCO2 do in these assays?
NIH3T3 tox: inactive; hNpr1 antagonist: inactive; Luciferase inh: inactive; GPT2 inhibitor: inactive; HEK cytotox: inconclusive

Results for COc1ccc(NC(=O)O[C@@H]2C=C[C@H](c3c(C)nn(-c4ccc(C)c(Cl)c4)c3C)C2)cc1 ?
NIH3T3 tox: inconclusive; hNpr1 antagonist: inactive; Luciferase inh: inactive; GPT2 inhibitor: inactive; HEK cytotox: inconclusive

Results for CN1[C@@H](CCC(=O)NCc2cccs2)CNC(=O)[C@@H]2[C@H]1CCN2Cc1ncc[nH]1 ?
NIH3T3 tox: inactive; hNpr1 antagonist: inactive; Luciferase inh: inactive; GPT2 inhibitor: inactive; HEK cytotox: inactive
